Screens as filed in PubChem BioAssay.
Sampled rows, rich in hits. Any-hit rate of the full collection: about 6.1%.
D1 antag: blocks dopamine activation of the human D1 receptor. HEK293 TREx D1 cells, calcium flux, dopamine EC80; active compounds read low. activity change, negative = inhibition, % at 10 µM. 3.2% of 360,000 active. AID 504652; in the data active = activity change below about -30%
Target sequence (P21728 whole entry, looked up): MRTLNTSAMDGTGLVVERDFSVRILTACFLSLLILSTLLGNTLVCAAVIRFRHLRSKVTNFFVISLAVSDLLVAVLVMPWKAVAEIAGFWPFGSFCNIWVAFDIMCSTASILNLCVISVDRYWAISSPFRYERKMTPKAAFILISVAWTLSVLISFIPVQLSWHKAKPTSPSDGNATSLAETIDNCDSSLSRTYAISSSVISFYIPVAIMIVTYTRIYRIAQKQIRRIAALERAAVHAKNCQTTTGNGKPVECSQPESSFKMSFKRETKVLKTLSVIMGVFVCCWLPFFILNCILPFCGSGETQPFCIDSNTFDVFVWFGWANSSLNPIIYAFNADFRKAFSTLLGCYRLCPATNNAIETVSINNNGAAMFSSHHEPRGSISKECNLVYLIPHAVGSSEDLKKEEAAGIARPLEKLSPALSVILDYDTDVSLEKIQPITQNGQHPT
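Cells carrying a force-coupled, tetracycline-inducible human D1 receptor report calcium flux. Each well gets a 10 s baseline, compound with 180 s monitoring, then an EC80 dopamine stimulus with a second 180 s kinetic read.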
DRD3 agonist: activates the human D3 dopamine receptor. D3R DiscoveRx beta-arrestin cells, luminescence, 90 min. max activation, %. P35462. 0.58% of 410,000 active; in the data active = max activation above about 30%
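Agonist mode: compounds and dopamine controls were applied to plated cells for 90 min at 37 degrees C after an overnight attachment at 1500 cells/well. Luminescent read-out followed 30 - 60 minutes at room temperature with DiscoveRx detection reagent.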
D1 agonist: agonists of human D1 dopamine receptor; P21728; HEK293 T-REx D1 cells, calcium flux, agonist mode; activation, % at 2 µM; 1% of 360,000 active; AID 504660; in the data active = activation above about 30%
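Agonism was scored from calcium flux recorded over 180 s (1 read/s) after pintool compound addition, following a 10-cycle baseline. Cells were inducible force-coupled HEK293 TREx D1, plated overnight at 30 C and loaded with no-wash calcium dye.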
D3 antag: blocks the human D3 dopamine receptor; P35462; D3R cells, DiscoveRx beta-arrestin luminescence, antagonist mode; active compounds read low; max response, negative = inhibition, %; 2.5% of 360,000 active; AID 652054; in the data active = max response below about -50%; inconclusive = no clear call, values can overlap the other calls
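Cells expressing the human receptor were seeded at 1500 cells/well, incubated overnight at 37 degrees C in 5% CO2, then exposed to library compounds with dopamine controls for 90 minutes at 37 degrees C before luminescent detection.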
D1 potentiator: enhances dopamine response at the human D1 receptor; P21728; HEK293 TREx D1 cells, calcium flux, dopamine EC20 potentiation; potentiation, % at 10 µM; 0.036% of 360,000 active; in the data active = potentiation above about 30%
Each line names hits and unclear results; the compound was inactive in the other large screens; ! = not confirmed by another sample.

N=c1c2c(-c3ccccc3)c(-c3ccccc3)n(Cc3ccco3)c2ncn1CCCn1ccnc1	none
CC1CCCC(NC(=S)Nc2ccc(SC(F)F)cc2)C1C (centres undefined)	D1 antag -44
CC(=O)c1ccc(N2CCN(C(=O)Cn3ncc4c3-c3ccccc3OC4)CC2)cc1	none (no result: D3 antag)
CCC(CC)C(=O)Nc1c2c(nn1-c1ccc(F)cc1)CS(=O)(=O)C2	D1 antag -90.9
CN(C)c1ccc(/C=N/N2C(=S)SC(C)(C)C2N(O)C(=O)Nc2ccc([N+](=O)[O-])cc2)cc1 (centres undefined)	D3 antag -67
Cc1cccc(NC(=S)NC2CC3CCCC(C2)N3CC(C)C)c1 (centres undefined)	D1 antag -59, D3 antag inconclusive
CC1(C)Cc2cccc(OCC(=O)N3CCN(c4ccccc4F)CC3)c2O1	D1 antag -69.3
CC(C)c1ccc(NC(=O)C2=CC=CN3CCS(=O)(=O)N=C23)cc1	D1 antag -32
CCc1ccc2c(c1)-c1ccccc1S(=O)(=O)N2CC(=O)N1CCCCC1	none (no result: D3 antag)
N#C/C(=C\c1ccc(-c2ccc(F)cc2)o1)C(=O)Nc1nc(-c2cccs2)cs1	none
C#CCOc1ccc(-c2nnc(Nc3cccc(C)c3)c3ccccc23)cc1	D1 antag -44.8 (no result: D3 antag)
CN1CCN(c2nc(-c3ccccc3)cc(C(F)(F)F)n2)CC1	D3 antag -70
CCOc1ccc(NC(=S)N=Nc2c(O)[nH]c3ccccc23)cc1	none
O=C(C1CCCN(S(=O)(=O)c2cccc3cccnc23)C1)N1CCN(c2ccc(F)cc2)CC1 (centres undefined)	D1 antag -36
CCCOc1ccc(Oc2nc(NCC(C)C)nc(N3CCOCC3)n2)nn1	none (no result: D3 antag)
O=C(O)c1ccc(Nc2ncnc3ccccc23)cc1	none
Cc1ccc2[nH]c(=O)c(CN(CCCO)S(=O)(=O)c3cccc4nsnc34)cc2c1	D3 antag -145
O=C(COc1ccccc1Cl)N1CCc2ccccc2C1	none
CCC(=O)N1N=C(c2ccc(C)cc2)CC1c1ccco1 (centres undefined)	D1 antag -37
CCCN1C2CCCC1CC(NC(=O)c1ccc(Br)cc1)C2 (centres undefined)	D1 antag -47.7
C=CCN(C(=O)CCS(=O)(=O)c1cccc2nsnc12)c1ccccc1	none
O=P(O)(O)OCC(O)CO (centres undefined)	none (no result: D1 antag, D1 agonist, D3 antag, D1 potentiator)
Cc1ccc(-n2nc3c(=O)n(CC(=O)Nc4ccccc4F)nc(C)c3c2C)c(C)c1	none (no result: D3 antag)
CC(=O)c1ccc(N(CC(=O)NC2CCS(=O)(=O)C2)S(=O)(=O)c2ccc(Cl)cc2)cc1 (centres undefined)	none
Cn1nccc1C(=O)N1CCN(c2ccccc2F)CC1	none
O=[N+]([O-])c1ccc(OCc2cnc(Cl)s2)c([N+](=O)[O-])c1	none
COc1ccc(CNS(=O)(=O)CCNCCc2ccccc2)cc1	none (no result: D1 antag, D1 agonist, D1 potentiator)
O=C(NN=C1CCN(Cc2ccccc2)CC1)c1ccccc1O	D1 antag -30.9
O=C(NC(c1ccc(-c2ccccc2)cc1)c1cnccn1)C1CCN(CCOc2ccc(F)cc2)CC1 (centres undefined)	none (no result: D1 antag, D1 agonist, D1 potentiator)
FC(F)(F)c1cc(CO[C@@H]2CCCN[C@@H]2c2ccccc2)cc(C(F)(F)F)c1	D1 agonist 47
COc1cc(/C=C/CN2CCC(CO)(CC3CCCCO3)CC2)ccc1O (centres undefined)	D3 antag -67
CCCN1C(=O)C2(c3ccccc31)c1c(oc3cc(C)c(C)cc3c1=O)C(=O)N2CCCOC (centres undefined)	none (no result: D3 antag)
C[C@H](NS(=O)(=O)c1ccc2c(c1)OCCCO2)C(=O)N1CCN(c2ccc(F)cc2)CC1	none
Cc1cccc(C)c1NC(=O)CN(Cc1ccc(Br)cc1)S(=O)(=O)c1ccccc1	none (no result: D3 antag)
COc1cccc(N/C(N)=N/c2nc(C(F)(F)F)cc(C(F)(F)F)n2)c1	none
CCOC(=O)c1c(C)[nH]c(C(=O)N(C)CC(=O)Nc2ccc(OC)cc2)c1C	D1 antag -68
CCN(CC)c1ccc2cc(-c3nc(-c4cccs4)no3)c(=O)oc2c1	D1 agonist 278 (no result: D3 antag)
CCc1ccc(N(C(=O)c2snc(C(N)=O)c2N)C(C(=O)NCC2CCCO2)c2cccs2)cc1 (centres undefined)	none
COc1ccccc1CCNC(=O)C(=O)NCC(c1ccco1)S(=O)(=O)c1ccc(C)cc1 (centres undefined)	none (no result: D1 antag, D3 antag)
Cc1oc(C)c2c(=O)cc(-c3ccc4c(c3)OCO4)cc(OC(=O)c3cccc(Br)c3)c12	none (no result: D3 antag)
O=C(Oc1ccccc1)c1cccc(COC(=O)c2cnccn2)c1	D1 antag -58.6
COC(=O)c1cc(O)c(O)c(O)c1	DRD3 agonist 35
COc1ccc([N+](=O)[O-])cc1NC(=O)C(C)N1CCCC1 (centres undefined)	D3 antag -62.3
Cc1cccc(C)c1-n1nnnc1C1c2ccccc2C(=O)N1CCOc1ccccc1 (centres undefined)	none (no result: D1 antag, D1 agonist, D1 potentiator)
Cc1csc2ncnc(NC3CCN(Cc4ccccc4)CC3)c12	D1 antag -33.3, D3 antag -89.9
COc1ccc(-n2c(SCC(=O)NCC3CCCO3)nc3c([nH]c4ccccc43)c2=O)cc1 (centres undefined)	D1 antag -30.9
Cc1ccnc(N/C=C(/NC(=O)c2ccccc2)C(=O)N/N=C\c2ccc(F)cc2)n1	D1 antag -37
COc1ccc(CNC2CCN(Cc3ccccc3)CC2)cc1	D1 agonist 32
Cc1cc(OCC(=O)Nc2sc3c(c2C(N)=O)CCCC3)ccc1C(C)C	none (no result: D3 antag)
CC(C)CCN(C(=O)Nc1ccc(Cl)c(Cl)c1)C1CCN(C(C)C)CC1	none (no result: D3 antag)
CC(C)c1cc(Cn2c3ccccc3c(=O)n2C(C)Cn2cc(COc3ccccc3)nn2)on1 (centres undefined)	none (no result: D1 antag, D1 agonist, D1 potentiator)
CC(O)CN(CCN(CC(C)O)CC(C)O)CC(C)O (centres undefined)	none (no result: D1 antag, D1 agonist, D3 antag, D1 potentiator)
O=C(c1ccncc1)N1N=C(C2CCCCC2)CC1(O)C(F)(F)F (centres undefined)	none
COc1ccc(NC(=S)N(CCCN2CCCCC2)Cc2cccs2)cc1	D3 antag -87
C=CCc1c(C)nc(C)nc1N/N=C/c1ccccc1O	D3 antag -113.5
Nc1ccc(Cn2ccc3c4c(N)nc(N)nc4ccc32)cc1	none (no result: D1 antag, D1 agonist, D1 potentiator)
COc1ccc(OC)c(S(=O)(=O)NC2CCN(Cc3ccccc3)CC2)c1	none
COc1ccc(/C(C)=N/NC(=O)c2nnn(-c3nonc3N)c2-c2ccccc2)cc1	D1 agonist 49.6
Cn1nc(-c2ccccn2)nc2c(=O)n(C)c(=O)nc1-2	D3 antag -69
O=C1c2ccc(Oc3cccc([N+](=O)[O-])c3)cc2C(=O)N1c1ccccn1	none
O=C1C(Cc2ccccc2)Nc2ncnc(N3CCCCC3)c2N1Cc1ccc(Br)cc1 (centres undefined)	D3 antag -99 (no result: D1 antag, D1 agonist, D1 potentiator)
CCc1ccc(C(=O)c2cn(CC(=O)Nc3cccc(C)c3C)c3nc(C)ccc3c2=O)cc1	none (no result: D3 antag)
O=C(NCCCCc1ccccc1)c1ccccc1	none
COc1cccc(N2CCN(C(C)C(=O)NC34CC5CC(CC(C5)C3)C4)CC2)c1 (centres undefined)	D3 antag -53
